Measurements as given in PubChem BioAssay AID1159580 (chemical genetic matrix, 2015).
Hit rate of the full screen: of about 5,500 compounds, about 2,000 (36%) were called active. Another 18% or so got no clear call; they are omitted. No stated cut-off is given here; in the data, active means normalized growth mostly below about 0.91 (no sharp cut-off); inconclusive means no clear call, values can overlap the other calls; inactive means mostly above about 0.92. Some of the results follow.

Experiment: chemical genetic growth profiling, strain panel (AID 1159580);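 further: tested at 20 µM; growth read once vehicle control cultures reached saturation at 30 °C; 1 = growth at the plate median or of vehicle wells; lower values mean less growth of the strain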
Conditions: S. cerevisiae deletion strains, growth OD

Measured: normalized growth

CNCC(O)c1ccc(O)cc1 (stereo not given)
inactive: locus YAL013W, strain DEP1, active compounds read low 1.03 | locus YAL040C, strain CLN3, active compounds read low 1.02 | locus YCL061C, strain MRC1 (second series), active compounds read low 1 | locus YDR363W, strain ESC2, active compounds read low 1.01 | locus YER002W, strain NOP16, active compounds read low 1.02 | locus YGR078C, strain PAC10, active compounds read low 1.02 | locus YJR075W, strain HOC1, active compounds read low 1.01 | locus YMR263W, strain SAP30, active compounds read low 1 | locus YMR307W, strain GAS1, active compounds read low 1.04 | locus YNL128W, strain TEP1, active compounds read low 1.03 | locus YNL175C, strain NOP13, active compounds read low 1.02 | locus YNL197C, strain WHI3, active compounds read low 1.01 | locus YNL224C, strain SQS1, active compounds read low 0.999 | locus YOR083W, strain WHI5 (second series), active compounds read low 1.02 | locus YPL241C, strain CIN2, active compounds read low 1
